{"source": "PubChem BioAssay (Tox21)", "note": "Values without a mark were called inactive. Activity calls are given as the source filed them. Calls follow the shape of the dose curve; as a rule, active = well fitted curve in the direction sought with a large enough effect in the repeat runs; inconclusive = weak or mixed curves; inactive = flat fitted curve, though single readings scatter. % is scaled to controls: 0 for no effect and ±100 for the full control effect.", "data": [{"test": "qHTS assay to test for compound auto fluorescence at 590 nm (red) in HepG2 cell free culture (AID 720684)", "conditions": "cell-free medium autofluorescence, red 540/590 nm; series mostly up to 91.3 µM", "text": "U.S. Tox21 Program National Center for Advancing Translational Sciences [NCATS] NIH Chemical Genomics Center [NCGC] U.S. Environmental Protection Agency [EPA] National Institutes of Environmental Health Sciences [NIEHS] National Toxicology Program [NTP] U.S. Food and Drug Administration [FDA] Tox21 Assay Overview: Compound auto fluorescence often interferes with screening of the compound library against various biological targets and signaling pathways. Some of these compounds may have fluorophoric properties. Such properties may interfere with the assay outputs resulting in false positives and/or negatives. To decrease such complications and ensure the compound activities are relevant in terms of biological response, the Tox21 10K compound library was screened for auto fluorescence. From the fluorophores used as reporter signals in our screening assays, the auto fluorescence equivalencies of compounds against three fluorophores have been evaluated: Triamterene, Fluorescein and Rose Bengal sodium for blue, green and red fluorescence, respectively. The fluorescence intensities were measured using Excitation/Emission wavelengths at 405/460nm, 485/535nm and 540/590nm for blue, green and red labels, respectively. This assay includes the red fluorescence data.\nTox21 Assay Protocol Summary: 5 uL of culture medium (MEM containing 10% FBS) per well was dispensed into black wall/clear bottom 1536-well plates using a Multidrop Combi Dispenser (ThermoFisher Scientific, Waltham, MA). After 23 nL compound or DMSO vehicle was transferred into assay plate by a pintool work station (Kalypsys, San Diego, CA), fluorescence intensities in the assay plates were measured by an Envision (PerkinElmer, Shelton, CT) plate reader using three labels for measuring blue, green and red fluorescence at […] 460, 535 and 590nm respectively.", "values": [{"smiles": "CC(=O)C1=C(C)[C@@H]2C[C@@]3(C1)[C@H](C)CC[C@H]3C2(C)C", "outcome": "inactive"}, {"smiles": "NCCO", "outcome": "inactive"}, {"smiles": "CN(C)c1ccc2nc3ccc(=[N+](C)C)cc-3sc2c1", "outcome": "inactive"}, {"smiles": "CCc1cc(C(C)(C)C)c(O)c(C(C)(C)C)c1", "outcome": "inactive"}, {"smiles": "O=Nc1ccc(Nc2ccccc2)cc1", "outcome": "inactive"}, {"smiles": "CC(=O)OCCOCCOCCOC(C)=O", "outcome": "inactive"}, {"smiles": "O=C1NCC2(CCN(CCc3ccccc3)CC2)O1", "outcome": "inactive"}, {"smiles": "COc1ccc(Cc2cnc(N)nc2N)cc1OC", "outcome": "inactive"}, {"smiles": "CCOc1ccccc1C(N)=O", "outcome": "inactive"}, {"smiles": "Clc1ccc2c(c1)C(N1CCNCC1)=Nc1ccccc1O2", "outcome": "inactive"}, {"smiles": "O", "outcome": "inactive"}, {"smiles": "CC(C)(c1ccccc1)c1ccc(Nc2ccc(C(C)(C)c3ccccc3)cc2)cc1", "outcome": "inactive"}, {"smiles": "Cc1ccnc2c1NC(=O)c1cccnc1N2C1CC1", "outcome": "inactive"}, {"smiles": "C=CC(=O)OCCCCCCCC", "outcome": "inactive"}, {"smiles": "CCC(=O)/C=C/C1C(C)=CCCC1(C)C", "note": "(stereo not given)", "outcome": "inactive"}, {"smiles": "CC(=O)CC(=O)Nc1ccc2[nH]c(=O)[nH]c2c1", "outcome": "inactive"}, {"smiles": "COC(=O)[C@H]1[C@H]2C[C@@H]3c4[nH]c5cc(OC)ccc5c4CCN3C[C@H]2C[C@@H](OC(=O)c2cc(OC)c(OC)c(OC)c2)[C@@H]1OC", "outcome": "inactive"}, {"smiles": "N[C@@H]1CONC1=O", "outcome": "inactive"}, {"smiles": "Nc1ccc2cc3ccccc3cc2c1", "outcome": "inactive"}, {"smiles": "O=C1Nc2ccccc2C1(c1ccc(O)cc1)c1ccc(O)cc1", "outcome": "inactive"}, {"smiles": "CC(C)(C)c1cc(C(C)(C)C)c(O)c(C(C)(C)C)c1", "outcome": "inactive"}, {"smiles": "C1COC(NC(C2CC2)C2CC2)=N1", "outcome": "inactive"}, {"smiles": "OCC(CO)N[C@H]1C[C@](O)(CO)[C@@H](O)[C@H](O)[C@H]1O", "outcome": "inactive"}, {"smiles": "CCn1c2ccccc2c2cc(N)ccc21", "outcome": "inactive"}, {"smiles": "c1ccc2n[nH]nc2c1", "outcome": "inactive"}, {"smiles": "CCCCCCC(O)CCCCCCCCCCC(=O)O", "note": "(stereo not given)", "outcome": "inactive"}, {"smiles": "OCCOCCN1CCN(C(c2ccccc2)c2ccc(Cl)cc2)CC1", "note": "(stereo not given)", "outcome": "inactive"}, {"smiles": "CCCN[C@H]1CCc2nc(N)sc2C1", "outcome": "inactive"}, {"smiles": "OCCN1CCNCC1", "outcome": "inactive"}, {"smiles": "COc1ccc(CCN2CCC(Nc3nc4ccccc4n3Cc3ccc(F)cc3)CC2)cc1", "outcome": "inactive"}, {"smiles": "CC1=CC(=O)c2ccccc2C1=O", "outcome": "inactive"}, {"smiles": "O=C(O)c1cc(Cl)cc(Cl)c1", "outcome": "inactive"}, {"smiles": "CC(C)(C)NC(=O)[C@@H]1CN(Cc2cccnc2)CCN1C[C@@H](O)C[C@@H](Cc1ccccc1)C(=O)N[C@H]1c2ccccc2C[C@H]1O", "outcome": "inactive"}, {"smiles": "Nc1nc(=S)c2[nH]cnc2[nH]1", "outcome": "inactive"}, {"smiles": "O=C(O)CP(=O)(O)O", "outcome": "inactive"}, {"smiles": "NCCCCCC(=O)O", "fluorescence, % of Rose Bengal": "0.496% [at 18.6 µM]"}, {"smiles": "CO[Si](OC)(OC)c1ccccc1", "outcome": "inactive"}, {"smiles": "CC(=O)Nc1ccc(C(=O)CCl)cc1", "outcome": "inactive"}, {"smiles": "CCC[C@H](N[C@@H](C)C(=O)N1[C@H](C(=O)O)C[C@@H]2CCCC[C@@H]21)C(=O)OCC", "outcome": "inactive"}, {"smiles": "CC1=C(C=O)C(C)(C)CC=C1", "outcome": "inactive"}]}]}
